Measurements published in PubChem BioAssay.
Active and inactive are the calls of the source.

Columns and labels:
[1] = compounds binding Alexa647 anti-His antibody – biochemical, small-molecule microarray, 635 nm fluorescence, artefact control for SMM control protein annotation, primary screen (AID 1128); conditions: higher = more signal;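 note: score merges feature fluorescence with signal-to-noise for each printed compound spot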
[2] = tested on: Human papillomavirus type 1a E7 protein (residues 1-88); assay: HPV1a E7 small-molecule binders, primary screen, biochemical, small-molecule microarray, residues 1-88, 635 nm (AID 1129); conditions: small-molecule microarray binding, fluorescence 635 nm; higher = more signal
[3] = molecular target: Focal adhesion kinase 1 (Homo sapiens) (UniProt Q05397); assay: PTK2 protein binding on printed compound slides – biochemical, small-molecule microarray, 635/667 nm fluorescence, BSA, DTT, primary screen (AID 1130); conditions: 635 nm fluorescence, higher = more signal;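 note: composite of spot emission at 667 nm and signal to noise over triplicate slides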
Sequence of Focal adhesion kinase 1 (Homo sapiens) (Q05397 whole entry, looked up): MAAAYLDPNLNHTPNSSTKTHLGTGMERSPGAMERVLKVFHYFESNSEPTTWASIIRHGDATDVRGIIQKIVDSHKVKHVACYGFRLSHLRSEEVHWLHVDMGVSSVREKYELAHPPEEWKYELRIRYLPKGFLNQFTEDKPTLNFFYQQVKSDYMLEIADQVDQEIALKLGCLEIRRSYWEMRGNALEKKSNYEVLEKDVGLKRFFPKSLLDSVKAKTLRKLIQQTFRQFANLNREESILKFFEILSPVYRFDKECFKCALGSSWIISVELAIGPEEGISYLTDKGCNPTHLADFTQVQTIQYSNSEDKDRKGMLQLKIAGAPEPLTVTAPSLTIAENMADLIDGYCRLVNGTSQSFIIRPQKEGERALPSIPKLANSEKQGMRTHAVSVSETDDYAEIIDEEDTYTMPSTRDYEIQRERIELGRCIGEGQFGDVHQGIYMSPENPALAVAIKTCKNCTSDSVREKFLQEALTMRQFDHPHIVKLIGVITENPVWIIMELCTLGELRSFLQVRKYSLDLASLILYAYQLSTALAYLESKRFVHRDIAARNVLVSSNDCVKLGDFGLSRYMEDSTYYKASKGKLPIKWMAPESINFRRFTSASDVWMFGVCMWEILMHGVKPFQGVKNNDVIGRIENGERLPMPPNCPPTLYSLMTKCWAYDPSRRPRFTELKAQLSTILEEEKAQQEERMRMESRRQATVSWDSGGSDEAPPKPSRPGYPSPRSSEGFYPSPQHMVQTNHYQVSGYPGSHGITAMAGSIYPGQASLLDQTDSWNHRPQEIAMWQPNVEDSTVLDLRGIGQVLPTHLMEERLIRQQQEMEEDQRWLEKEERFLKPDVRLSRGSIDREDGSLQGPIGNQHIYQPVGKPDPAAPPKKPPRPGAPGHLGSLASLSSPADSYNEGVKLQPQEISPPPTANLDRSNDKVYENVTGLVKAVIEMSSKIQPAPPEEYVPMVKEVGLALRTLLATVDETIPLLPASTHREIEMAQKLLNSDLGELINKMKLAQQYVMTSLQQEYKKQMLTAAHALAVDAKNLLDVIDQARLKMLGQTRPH

[4] = tested on: Fibrinogen (Alexa647-labelled); assay: Alexa647-fibrinogen binding to printed small molecules – biochemical, small-molecule microarray, 635/667 nm fluorescence, artefact control for SMM control-protein annotation, profiling panel (AID 1131); conditions: fibrinogen-A647 binding fluorescence, higher = more signal;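 note: z-score merges 667 nm fluorescence with per-spot signal-to-noise over triplicate slides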
[5] = molecular target: Follistatin (Homo sapiens) (UniProt P19883); assay: FST protein binding to printed compounds – biochemical, small-molecule microarray, 635/667 nm fluorescence, primary screen (AID 1132); conditions: 635 nm fluorescence, higher = more signal
Sequence of Follistatin (Homo sapiens) (P19883 whole entry, looked up): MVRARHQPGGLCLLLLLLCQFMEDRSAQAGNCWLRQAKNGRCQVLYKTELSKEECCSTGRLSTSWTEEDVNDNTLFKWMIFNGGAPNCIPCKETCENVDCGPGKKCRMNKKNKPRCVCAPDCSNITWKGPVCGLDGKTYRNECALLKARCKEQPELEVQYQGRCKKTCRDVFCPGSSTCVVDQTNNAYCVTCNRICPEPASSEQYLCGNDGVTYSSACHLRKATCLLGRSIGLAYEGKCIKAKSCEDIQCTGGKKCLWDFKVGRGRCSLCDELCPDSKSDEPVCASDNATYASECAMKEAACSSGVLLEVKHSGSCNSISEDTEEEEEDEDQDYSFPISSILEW

[6] = molecular target: Fibroblast growth factor 2 (Homo sapiens) (UniProt P09038); assay: basic fibroblast growth factor binding to printed compounds – biochemical, small-molecule microarray, 635/667 nm fluorescence, primary screen (AID 1133); conditions: FGF2, fluorescence 635/667, higher = more signal
Sequence of Fibroblast growth factor 2 (Homo sapiens) (P09038 whole entry, looked up): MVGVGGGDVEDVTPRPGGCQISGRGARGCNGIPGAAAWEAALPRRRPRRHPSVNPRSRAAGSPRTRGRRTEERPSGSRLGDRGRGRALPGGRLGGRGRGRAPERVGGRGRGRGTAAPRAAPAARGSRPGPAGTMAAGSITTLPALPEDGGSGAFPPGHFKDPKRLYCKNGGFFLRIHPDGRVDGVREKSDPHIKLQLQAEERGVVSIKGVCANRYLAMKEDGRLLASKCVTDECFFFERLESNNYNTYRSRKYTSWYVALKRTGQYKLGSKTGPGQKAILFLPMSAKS

[7] = JC-1 mitochondrial potential readout, lung cancer cells – cell-based, A549, JC-1 fluorescence, basal, 24 h, 100 nL, profiling panel (AID 1138); conditions: higher = more signal;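 note: A549 lung adenocarcinoma cells under basal conditions with no added stimulus; test concentration not given here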
Lefty1 = Lefty1 protein binding to printed compounds – biochemical, small-molecule microarray, 635/667 nm fluorescence, primary screen (AID 1139); conditions: fluorescence 635/667, higher = more signal
[8] = tested on: wheat germ agglutinin (Triticum aestivum), Alexa647-labelled; assay: Alexa647-WGA lectin binding to printed small molecules – biochemical, small-molecule microarray, 635/667 nm fluorescence, artefact control for SMM control-protein annotation, profiling panel (AID 1140); conditions: WGA-A647 binding, 635 nm fluorescence, higher = more signal;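 note: score merges 667 nm feature emission with signal to noise over triplicate slides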
[9] = molecular target: Luciferin 4-monooxygenase (Photinus pyralis) (UniProt P08659); assay: inhibition of purified Photinus pyralis luciferase – biochemical, luminescence, purified enzyme, 2006 set, primary screen (AID 1141); conditions: purified firefly luciferase, SteadyGlo luminescence, 30 min; higher = more signal, called active from +8 up or from −8 down;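 note: cell-free assay with purified firefly luciferase at 100 ng per well in PBS; test concentration not given here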
Sequence of Luciferin 4-monooxygenase (Photinus pyralis) (P08659 whole entry, looked up): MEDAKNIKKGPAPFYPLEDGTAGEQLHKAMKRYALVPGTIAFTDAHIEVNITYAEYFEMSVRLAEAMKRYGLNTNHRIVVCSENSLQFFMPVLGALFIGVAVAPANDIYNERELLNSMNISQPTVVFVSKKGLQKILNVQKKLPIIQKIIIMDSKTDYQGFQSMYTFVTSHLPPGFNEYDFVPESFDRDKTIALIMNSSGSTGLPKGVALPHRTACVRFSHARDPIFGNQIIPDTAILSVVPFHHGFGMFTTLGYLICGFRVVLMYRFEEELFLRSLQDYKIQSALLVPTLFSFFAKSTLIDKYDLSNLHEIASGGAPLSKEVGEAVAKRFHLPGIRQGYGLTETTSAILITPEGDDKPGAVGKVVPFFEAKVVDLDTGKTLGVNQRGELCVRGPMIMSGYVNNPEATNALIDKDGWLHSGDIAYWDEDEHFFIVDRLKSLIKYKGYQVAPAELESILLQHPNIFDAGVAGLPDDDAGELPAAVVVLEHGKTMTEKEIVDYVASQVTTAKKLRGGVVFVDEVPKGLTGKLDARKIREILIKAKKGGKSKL

For `CCCC=C(CCC)[C@@H](NS(=O)(=O)c1cccc2cccnc12)c1ccc(-c2ccccc2)cc1`, the composite z-score [1] was 0.187, the composite z-score [2] was 1.19 and the composite z-score [3] was 0.638. The composite z-score [4] was 0.98, the composite z-score [5] was 0.964 and the composite z-score [6] was 0.512. It also gave a z-score [7] of 1.03, a composite z-score (Lefty1) of 1.11 and a composite z-score [8] of 0.745. The z-score [9] was 2.06 (inactive).

In the case of `COc1ccc([Si](C)(C)[C@@H]2[C@@H](CCn3cc([C@H](O)c4ccccc4)nn3)O[C@]3(C(=O)N(c4ccccc4)c4ccccc43)[C@H]2C)cc1`, the composite z-score [1] is reported as -0.684, the composite z-score [2] is reported as 0.386 and the composite z-score [3] is reported as 0.474. It also gave a composite z-score [4] of -0.308, a composite z-score [5] of 0.586 and a composite z-score [6] of 0.184. It also gave a z-score [7] of 0.00801, a composite z-score (Lefty1) of 0.424 and a composite z-score [8] of -0.348. For the same compound, the z-score [9] was 0.389 (inactive).

`[N-]=[N+]=NCc1ccccc1[C@@H]1OC(c2ccc(OCCCO)cc2)=N[C@]1(Cc1ccccc1N=[N+]=[N-])C(=O)NCCN1CCOCC1` gave a composite z-score [1] of 1.37, a composite z-score [2] of 1.25 and a composite z-score [3] of 0.535. For the same compound, the composite z-score [4] was 0.983, the composite z-score [5] was 1.39 and the composite z-score [6] was 0.893. It also gave a z-score [7] of 2.23, a composite z-score (Lefty1) of 0.54 and a composite z-score [8] of 0.445. For the same compound, the z-score [9] was -2.82 (inactive).

Work on `CCOC(=O)C=Cc1cc(F)ccc1O` yielded a composite z-score [1] of 0.354, a composite z-score [2] of -0.166 and a composite z-score [3] of 0.727. The composite z-score [4] was -0.333, the composite z-score [5] was 0.0875 and the composite z-score [6] was 0.0013. For the same compound, the z-score [7] was -1.8, the composite z-score (Lefty1) was -0.471 and the composite z-score [8] was 0.0203. The z-score [9] was 0.701 (inactive).

With `CC(C)C[C@@H]1NC(=O)[C@@H]2C[C@H](C(=O)NCCCCCC[N+](C)(C)C)[C@H](c3cccc(OCCO)c3)N2C1=O` the composite z-score [1] was -0.759, the composite z-score [2] was -0.0265 and the composite z-score [3] was -0.219. It also gave a composite z-score [4] of 0.0163, a composite z-score [5] of 0.349 and a composite z-score [6] of 1.17. The z-score [7] was -0.547, the composite z-score (Lefty1) was 0.34 and the composite z-score [8] was -0.285. For the same compound, the z-score [9] was 0.184 (inactive).

Compound `C=CCNC(=O)[C@H]1[C@@H]2C(=O)O[C@@H](c3ccccc3)[C@@H](c3ccccc3)N2[C@@H](c2ccc(OCCO)cc2)[C@]12C(=O)Nc1ccc(C#CCNC(N)=O)cc12` has a composite z-score [1] of -0.293, a composite z-score [2] of 1.15 and a composite z-score [3] of 0.0494. It also gave a composite z-score [4] of 0.936, a composite z-score [5] of 1.41 and a composite z-score [6] of 1.05. For the same compound, the z-score [7] was -0.837, the composite z-score (Lefty1) was 0.767 and the composite z-score [8] was 0.912. For the same compound, the z-score [9] was -0.0338 (inactive).

In the case of `COC(=O)C(CC#Cc1ccc2c(c1)[C@]1(C(=O)N2)[C@H](c2ccc(OCCO)cc2)N2[C@H](c3ccccc3)[C@H](c3ccccc3)OC(=O)[C@H]2[C@@H]1C(=O)N1CCN(c2ncccn2)CC1)C(=O)OC`, the composite z-score [1] is reported as 1.92, the composite z-score [2] is reported as 1.21 and the composite z-score [3] is reported as -0.528. The composite z-score [4] was 0.993, the composite z-score [5] was 1.37 and the composite z-score [6] was 1.35. The z-score [7] was -1.56, the composite z-score (Lefty1) was 0.857 and the composite z-score [8] was 1.04. The z-score [9] was -0.195 (inactive).

`CC(C)C[C@@H]1NC(=O)CNC(=O)[C@@]23C(=O)N[C@@H](Cc4ccccc4)C2[C@H](C)[C@@]2(C)O[C@H]2C3/C=C/C/C=C\CNC1=O` (stereo not given in full) showed a composite z-score [1] of 0.678, a composite z-score [2] of 0.331 and a composite z-score [3] of -0.183. It also gave a composite z-score [4] of 0.949, a composite z-score [5] of 1.08 and a composite z-score [6] of 0.759. For the same compound, the z-score [7] was 0.036, the composite z-score (Lefty1) was 1.07 and the composite z-score [8] was -0.0197. The z-score [9] was -0.14 (inactive).

`CN1C(=O)C2C(C1=O)C1C=C(CCCO)C2C(c2cccs2)N1Cc1cc2c(cc1Br)OCO2` (stereo not given) showed a composite z-score [1] of 1.12, a composite z-score [2] of 1.22 and a composite z-score [3] of 1.07. The composite z-score [4] was 1.04, the composite z-score [5] was 1.35 and the composite z-score [6] was 0.502. For the same compound, the z-score [7] was 0.903, the composite z-score (Lefty1) was 0.265 and the composite z-score [8] was 1.17. For the same compound, the z-score [9] was -1.48 (inactive).

In the case of `CC=CC(O)C1C=CC2C(=O)NC(=O)C2N1Nc1ccccn1` (stereo not given), the composite z-score [1] is reported as 1.41, the composite z-score [2] is reported as 0.497 and the composite z-score [3] is reported as 0.381. The composite z-score [4] was 0.657, the composite z-score [5] was 1.02 and the composite z-score [6] was 0.352. The z-score [7] was 0.514, the composite z-score (Lefty1) was 0.585 and the composite z-score [8] was 0.0489. For the same compound, the z-score [9] was -0.0429 (inactive).

With `COCCOC(=O)N1C(=O)[C@@]2(c3cc(C#CCNC(N)=O)ccc31)[C@H](c1ccc(O)cc1)N1[C@H](c3ccccc3)[C@H](c3ccccc3)OC(=O)[C@H]1[C@@H]2C(N)=O` the composite z-score [1] was -0.685, the composite z-score [2] was -0.703 and the composite z-score [3] was -0.529. It also gave a composite z-score [4] of -1.39, a composite z-score [5] of -1.91 and a composite z-score [6] of -0.93. For the same compound, the z-score [7] was 0.902, the composite z-score (Lefty1) was -1.72 and the composite z-score [8] was -1.18. For the same compound, the z-score [9] was -1.03 (inactive).

Compound `CN(C)C(=O)[C@@]1(CCC(=O)OC(C)(C)C)N=C(c2ccc(OCCCO)cc2)O[C@H]1c1ccccc1CN=[N+]=[N-]` has a composite z-score [1] of 2.38, a composite z-score [2] of 1.17 and a composite z-score [3] of 0.821. It also gave a composite z-score [4] of 1.01, a composite z-score [5] of 1.29 and a composite z-score [6] of 0.512. It also gave a z-score [7] of 0.123, a composite z-score (Lefty1) of -0.597 and a composite z-score [8] of 1.05. For the same compound, the z-score [9] was -0.659 (inactive).

Compound `Cc1ccccc1C(O)C1C=CC2C(=O)N(c3ccccc3)C(=O)C2N1Nc1ccc([N+](=O)[O-])cc1` (stereo not given) has a composite z-score [1] of 1.48, a composite z-score [2] of 1.21 and a composite z-score [3] of 0.533. For the same compound, the composite z-score [4] was 1.01, the composite z-score [5] was 1.23 and the composite z-score [6] was 1.06. The z-score [7] was -0.752, the composite z-score (Lefty1) was 0.0122 and the composite z-score [8] was 0.515. The z-score [9] was 1.18 (inactive).

In the case of `COC(=O)[C@@]1(Cc2ccccc2)[C@H]2c3cc(C(=O)N(C)C)n(CCn4cc([N+](=O)[O-])nc4C)c3C[C@H]2CN1C(=O)c1ccccc1`, the composite z-score [1] is reported as 0.735, the composite z-score [2] is reported as 0.858 and the composite z-score [3] is reported as 1.39. For the same compound, the composite z-score [4] was 0.989, the composite z-score [5] was 0.387 and the composite z-score [6] was -0.163. For the same compound, the z-score [7] was -0.22, the composite z-score (Lefty1) was 0.216 and the composite z-score [8] was 1.1. For the same compound, the z-score [9] was -0.0637 (inactive).

Work on `COCC1C2CC[C@H]3C(OCc4ccc(OC)cc4)OC[C@]4(C)[C@H]3C2=C(CN4C(=O)OC(C)(C)C)[C@H](C)C1COC` (stereo not given in full) yielded a composite z-score [1] of 0.565, a composite z-score [2] of 1.2 and a composite z-score [3] of 2.09. For the same compound, the composite z-score [4] was 1.02, the composite z-score [5] was 0.916 and the composite z-score [6] was 0.0753. It also gave a z-score [7] of 2.48, a composite z-score (Lefty1) of 0.757 and a composite z-score [8] of 0.819. For the same compound, the z-score [9] was -0.503 (inactive).

Work on `CCOC(=O)C[C@H]1[C@H](OC(=O)c2ccccc2-c2ccccc2)[C@@H](NC(=O)c2ccccc2)c2cc(OCCCO)ccc2N1C(=O)c1ccccc1` yielded a composite z-score [1] of -0.356, a composite z-score [2] of 0.558 and a composite z-score [3] of 0.59. The composite z-score [4] was 0.847, the composite z-score [5] was 0.378 and the composite z-score [6] was 0.673. The z-score [7] was 0.629, the composite z-score (Lefty1) was 0.292 and the composite z-score [8] was 0.0533. For the same compound, the z-score [9] was 0.354 (inactive).
